The list is not random: actives were taken first. Their share in the collection is about 19%.
IL-1B inflam inh: inflammasome signaling inhibition, IL-1 beta readout. activity change, % at 57.5 µM. 360,000 tested, 4.7% active. THP-1 LPS/ATP IL-1B secretion, AlphaLISA, 16 h; active compounds read low; in the data active = activity change below about -50%; inconclusive = mostly about -30% to -49%; note: % is set by controls: 0 for no effect and ±100 for the full control effect
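THP-1 cells pretreated 1 hr with compounds (up to 57.5 uM final), then stimulated with LPS (250 ng/mL final) plus ATP (1.25 mM final); secreted IL-1B measured by AlphaLISA after 16 hr, decreased signal indicating inhibition.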
TDP1 cell CPT: growth inhibition of DT40 Tdp1-/-;hTDP1 cells with camptothecin (screen for TDP1 inhibitors) | chicken DT40 Tdp1-/-;hTDP1 cells + 20 nM CPT, ATP luminescence, 48 h | Potency, µM (doses to about 46.2 µM), for inactives: top-dose activity change, negative = growth inhibition, hits mostly inhibitors | 420,000 tested, 12% active | AID 686979; note: potency is the fitted concentration of half-maximal effect; % is set by controls: 0 for no effect and ±100 for the full control effect; nearly all actives have a fitted effect of over 55% in size
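Chicken DT40 Tdp1-/- cells stably complemented with human TDP1 were seeded at 400 cells/well in medium containing 20 nM camptothecin, exposed to pin-transferred compounds, and grown at 37 °C for at least 48 hr. Viability was read as ATP luminescence.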
Chronic BCR inh: chronic active BCR signaling inhibition | Potency, µM (series often up to 46.1 µM), for the others: at the highest dose activity change, negative = inhibition, actives largely listed as inhibitors | ABC-DLBCL IkBa-CBG/CBR reporter, luminescence ratio, 4 h | 340,000 tested, 0.05% active; active = well fitted inhibition curve with a large enough effect in the signal ratio, with a control signal flat, not every such curve was filed as active; inconclusive = small, poorly fitted or top-dose-only effect, or effect the other way, or a change in a side signal; the % refers to the signal ratio;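 note: potency is the fitted concentration of half-maximal effect; plate controls were basal doxycycline-induced cells for no effect and cells given 10 µM MG132 for full effect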
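Concentration-response series (up to 46 uM) were applied to TMD8 dual-reporter cells for 4 h at 37C with doxycycline. Green/red ratio, after filter-overlap correction, defined %Activity; red signal alone was normalised to basal cells and zero luminescence.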
MCF10A rerep: DNA re-replication induction in MCF 10a cells; MCF 10A DNA re-replication, Hoechst nuclear intensity, 48 h; Potency, µM (doses to about 46.1 µM), without a hit: at the highest dose activity, positive = re-replication, most hits filed as activators; 350,000 tested, 2.9% active; AID 624296; note: potency is the fitted concentration of half-maximal effect; % of control where 0% means no effect; nearly all actives have a fitted effect of over 50% in size
SW480 rerep: inducers of DNA re-replication in SW480 colon cancer cells | Potency, µM (series often up to 46.1 µM), without a hit: at the highest dose re-replication activation, actives largely listed as activators | AID 624297 | 340,000 tested, 1.8% active | SW480 DNA re-replication, Hoechst DNA content imaging, 48 h; note: potency is the fitted concentration of half-maximal effect; % of control where 0% means no effect; nearly all actives have a fitted effect of over 55% in size
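Hoechst fluorescence of nuclei (405 nm excitation, 500-530 nm emission) measured by plate-scanning imager after 48 hr compound exposure at 37 C; re-replication scored as increased number of nuclei with elevated intensity.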
DT40 TDP1 no CPT: qHTS for Inhibitors of human tyrosyl-DNA phosphodiesterase 1 (TDP1): qHTS in cells in absence of CPT | DT40 Tdp1-/- hTDP1 cells, no CPT, ATP luminescence, 48 h | Potency, µM (top dose mostly 46.2 µM), inactives show at the highest dose activity change, negative = growth inhibition, hits mostly inhibitors | 420,000 tested, 15% active | AID 686978, 2013; note: potency is the fitted concentration of half-maximal effect; % is set by controls: 0 for no effect and ±100 for the full control effect; nearly all actives have a fitted effect of over 55% in size
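Cells were dispensed at 400 per well, compounds added by pin tool, plates incubated ≥48 hr at 37 °C, then CellTiter-Glo added for 30 min at room temperature before luminescence reading. Line: DT40 Tdp1-/- complemented with hTDP1; camptothecin omitted.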
The depositor's hits bear a star; i = inactive; ? = inconclusive; . = not tested or not shown; ! = not confirmed by another sample; [ ] = remark or other dose. Unless noted, calls come from the whole dose curve; as a rule, active = well fitted curve in the direction sought with a large enough effect; inconclusive = small, poorly fitted or top-dose-only effect, or another doubt; inactive = no such curve, though single readings can be large; an effect the other way counts as inactive or inconclusive.

SMILES | IL-1B inflam inh | TDP1 cell CPT | Chronic BCR inh | MCF10A rerep | SW480 rerep | DT40 TDP1 no CPT
C=CCn1c(=NC(=O)c2cccs2)sc2cccc(OC)c21 | 23 | ? | ? | 0% | 3% | 16µM*
Cc1c(NS(C)(=O)=O)cccc1-c1nc2cccnc2s1 | -15 | ? | ? | ? | -16% | ?
COc1ccccc1-c1cc2nc(C)c(CCC(=O)NCCc3ccc(SC)cc3)c(C)n2n1 | . | ? | . | . | . | 21µM*
Cc1sc(NC(=O)c2ccccc2)c(C(c2ccccn2)N2CCN(CCO)CC2)c1C (configuration not stated) | -12 | 10µM* | ? | 2% | -7% | 9.2µM*
COc1ccc(-c2c(C)nn3c(N)c(C#N)cnc23)cc1OC | -2 | 7.3µM* | ? | -1% | -5% | 13µM*
N#Cc1ccc(OCC(=O)N2CCN(c3ccc(C(F)(F)F)cn3)CC2)cc1 | ? | -17% | 13% | 9% | ? | -9%
Cc1cccc(C)c1OCC(=O)N(Cc1ccco1)Cc1ccco1 | . | ? | . | . | . | 23µM*
Cn1c(/C(C#N)=C/c2ccccc2Br)nc2ccccc21 | . | 15µM* | . | . | . | 12µM*
COc1ccc(N(CC(=O)Nc2cc(C)cc(C)c2)S(=O)(=O)c2ccccc2[N+](=O)[O-])c(OC)c1 | 1 | ? | -3% | 1% | -4% | -24%
Cc1ccc(C2CC(c3cccs3)=NN2C(=O)CSc2nc3ccccc3o2)cc1 (configuration not stated) | ? | 15µM* | 4% | -2% | 0% | ?
CC(=O)Nc1ccc(NC(=O)c2nc(SCc3ccccc3F)ncc2Cl)cc1 | . | -22% | . | . | . | -8%
COC(=O)c1cc(Br)c(=O)n(CCc2ccccc2)c1 | 10 | ? | 2% | -1% | -4% | -16%
COc1ccccc1NC(=O)Cn1cnc2c(oc3nc4c(cc32)CCCC4)c1=O | -24 | ? | ? | 4% | -6% | -25%
CCN(CC)C(=O)CSc1nnc(-c2ccccc2)n1-c1ccccc1 | -1 | ? | 1% | 10% | -6% | ?
O=C(NNC(=S)Nc1ccc(C(=O)O)c(O)c1)c1ccncc1 | 12 | -107% | . | -18% | 5% | -108%
COc1cc([N+](=O)[O-])ccc1NC(=O)N1CCCCCC1 | -3 | ? | ? | -15% | -5% | -20%
CC(C)c1ccc(NC(=O)C2Cc3c(-c4ccc(Cl)cc4)ccnc3O2)cc1 (configuration not stated) | ? | 16µM* | . | . | . | 9.2µM*
CC(=O)c1ccc(OCCCC(=O)Nc2ccc3c(c2)OCCO3)cc1 | 11 | -17% | -2% | 8% | -7% | -28%
CC(C)OCCCNC(=O)C(Cc1ccccc1)NS(=O)(=O)c1ccc2c(c1)CCC(=O)N2 (configuration not stated) | 0 | -15% | 1% | -8% | -16% | 17%
COc1ccccc1C(=O)N1CCN(Cc2c[nH]c3ccccc23)CC1 | -1 | 15µM* | -12% | 2% | -3% | 16µM*
CCOC(=S)SCC(=O)N1CCc2cc(OC)ccc2C1C1C(=O)CCCC1=O (configuration not stated) | 91 | ? | ? | ? | 10µM* | 18µM*
CCN1CCC(C(=O)NC(c2ccc(F)cc2)c2ncccc2C)CC1 (configuration not stated) | -2 | -30% | . | . | . | -7%
O=C(COC(=O)c1ccc(O)cc1O)NC1CC1 | 26 | -3% | -1% | 2% | 22% | 10%
CN(C)CC(C)(O)c1ccc2c(c1)CN(Cc1cn(C)c3ccccc13)CCO2 (configuration not stated) | . | -7%[9.04 µM] | . | . | . | 21µM*
CC1=C(C(=O)Nc2ccc(C)cc2C)C(c2cc(Br)ccc2F)n2ncc(C(=O)Nc3ccc(C)cc3)c2N1 (configuration not stated) | . | ? | . | . | . | 12µM*
SMILES | IL-1B inflam inh | TDP1 cell CPT | Chronic BCR inh | MCF10A rerep | SW480 rerep | DT40 TDP1 no CPT
O=S(=O)(CS(=O)(=O)c1ccccc1)c1ccccc1 | 3 | 7% | . | -14% | -10% | -13%
O=C(OC(C(=O)NCc1ccccc1)c1ccccc1F)c1ccco1 (configuration not stated) | -10 | 2% | 3% | ? | -8% | -2%
COC1OC2COC(c3ccccc3)OC2C2OC(c3ccccc3)OC12 (configuration not stated) | 32 | -29% | . | . | . | ?
CN(C(=O)c1c2c(nc3ccccc13)C(=O)N(C1CCCCC1)C2)c1ccc(F)cc1 | . | -12% | . | . | . | -6%
CCN(CC)c1ccc(S(=O)(=O)N2CCOCC2)cc1NC(=O)c1cc(=O)c2ccccc2o1 | -1 | 8.2µM* | 2% | -1% | -1% | 7.3µM*
Cc1ccc2c(c1)c1c(n2CC(O)CNC(CO)(CO)CO)CCCC1 (configuration not stated) | -26 | ? | -9% | 0% | 8% | -27%
CCc1ccccc1N(C)C(=O)c1nn(C)c2c1CSc1ccccc1-2 | . | ? | . | . | . | 23µM*
CC(=O)c1sc(Nc2ccc3c(c2)OCO3)nc1C | -26 | 11% | . | . | . | -3%
Cc1ccc(/C=N/N2C(=S)SC(C)(C)C2N(O)C(=O)Nc2ccc([N+](=O)[O-])cc2)cc1 (configuration not stated) | -70* | ? | ? | ? | ? | 18µM*
COc1cc(C2C=C(C(=O)O)Nc3ncnn32)ccc1O (configuration not stated) | . | -20% | . | . | . | -6%
CC(C)(C)n1nnnc1C(c1ccccc1)N1CCN(c2ncccc2C(F)(F)F)CC1 (configuration not stated) | -19 | 18µM* | . | . | . | 26µM*
O=C(c1ccc2c(c1)N(Cc1ccccc1)C(=O)c1ccccc1S2(=O)=O)N1CCN(c2ccccn2)CC1 | . | ? | . | . | . | 21µM*
O=C(CCC(=O)c1ccc(F)cc1)Nc1cccc(Br)c1 | 1 | 6% | -3% | -5% | -9% | 8%
CCCn1c(SC(C)C(=O)NC2CCCC2)n[nH]c1=O (configuration not stated) | -4 | 11% | 5% | 2% | 1% | 3%
Cc1ccc(S(=O)(=O)Nc2ccc3c(c2)nc(CCN2CCN(c4ccccn4)CC2)n3C)cc1 | -13 | ? | 3% | -4% | 1µM* | -10%
CC(=O)c1ccc2c(c1)N(CCCN1CCC(CCO)CC1)c1ccccc1S2 | 0 | 11µM*! | ? | -38% | 5% | ?

Assay outcomes: PubChem BioAssay, National Center for Advancing Translational Sciences (NCATS)
